# Data published in PubChem BioAssay (NCI).
# This is part of a sample that, as a whole, favours compounds with a hit. Of some 79,000 tested, about 15% had one in any assay. Unmarked numbers belong to inactive results. Activity calls are given as the source filed them. Rule as the data show it: active = growth inhibition above about 70%; inactive = the rest.
# Tests used:
# [1] = NCI Yeast Anticancer Drug Screen. Data for the rad52 strain (AID 147);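 also: 0% = growth of vehicle-treated control cultures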; details: S. cerevisiae rad52 mutant growth inhibition, stronger effect = higher value
# In short: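 Vehicle-treated cultures served as the reference for growth inhibition of compound-exposed yeast bearing a DNA repair mutation.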
# [2] = NCI Yeast Anticancer Drug Screen. Data for the wt1 strain (AID 149);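 also: 0% = growth of vehicle-treated wt1 cultures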; details: S. cerevisiae wt1 strain (SPY 50644) growth inhibition, stronger effect = higher value
# In short: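 Vehicle-normalised growth inhibition; strain wt1; compound exposure.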
# [3] = NCI Yeast Anticancer Drug Screen. Data for the rad50EPP+ strain (AID 151);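 also: 0% = growth of vehicle-treated control cultures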; details: S. cerevisiae rad50 mutant strain, stronger effect = higher value
# In short: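 In this screen, rad50EPP+ yeast were exposed to compounds. Growth inhibition was scored against vehicle-treated controls.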
# [4] = NCI Yeast Anticancer Drug Screen. Data for the rad50 strain (AID 155);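 also: 0% = growth of vehicle-only cultures of the same strain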; details: S. cerevisiae rad50 strain growth inhibition, stronger effect = higher value
# In short: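 A DNA repair-deficient yeast mutant serves as the test organism; compound-induced growth inhibition is calculated against vehicle-treated cells.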
# [5] = NCI Yeast Anticancer Drug Screen. Data for the mec2-1 strain (AID 157); details: S. cerevisiae mec2-1 strain, stronger effect = higher value
# In short: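 Vehicle-treated cultures served as reference for growth inhibition of compound-exposed mec2-1 yeast.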
# [6] = NCI Yeast Anticancer Drug Screen. Data for the rad14 strain (AID 159);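 also: 0% = growth of vehicle-treated control cultures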; details: S. cerevisiae rad14 strain growth inhibition, stronger effect = higher value
# In short: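 Vehicle-treated cultures served as the baseline for growth inhibition of a DNA repair-mutant yeast strain exposed to each compound.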
# [7] = NCI Yeast Anticancer Drug Screen. Data for the sgs1 mgt1 strain (AID 161);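 also: 0% = growth of cultures given vehicle only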; details: S. cerevisiae sgs1 mgt1 strain, stronger effect = higher value
# In short: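 Inhibition of yeast growth, normalised to vehicle-treated controls, is reported for a strain bearing genetic alterations in DNA damage repair.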
# [8] = NCI Yeast Anticancer Drug Screen. Data for the CLN2oe strain (AID 163);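 also: 0% = growth of vehicle-only control cultures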; details: S. cerevisiae CLN2oe strain, stronger effect = higher value
# In short: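 Inhibition relative to vehicle-treated yeast is reported. Cells: strain with genetic alteration in cell-cycle control, grown with compound.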
# [9] = NCI Yeast Anticancer Drug Screen. Data for the cln2 rad14 strain (AID 165);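 also: 0% = growth equal to vehicle treated cultures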; details: S. cerevisiae cln2 rad14 strain, stronger effect = higher value
# In short: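 Each compound was tested on cln2 rad14 yeast. Inhibition of growth was calculated against vehicle-exposed controls.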
# [10] = NCI Yeast Anticancer Drug Screen. Data for the bub3 strain (AID 167); details: S. cerevisiae bub3 mutant strain, stronger effect = higher value
# In short: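 Inhibition values come from growth of compound-treated mutant yeast normalised to vehicle-treated controls.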
# [11] = NCI Yeast Anticancer Drug Screen. Data for the wt2 strain (AID 169);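 also: 0% = growth of vehicle-treated yeast cultures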; details: S. cerevisiae wt2 strain growth inhibition, stronger effect = higher value
# In short: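 Inhibition of yeast growth was determined after compound treatment, normalised to controls receiving only vehicle.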
# [12] = NCI Yeast Anticancer Drug Screen. Data for the mlh1 strain (AID 171);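 also: 0% = growth of vehicle-treated control cultures of the same strain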; details: S. cerevisiae mlh1 strain growth inhibition, stronger effect = higher value
# In short: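 Vehicle-normalised growth inhibition of a repair- or checkpoint-altered yeast strain following compound treatment.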
# [13] = NCI Yeast Anticancer Drug Screen. Data for the sgs1 strain (AID 173);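 also: 0% = growth of vehicle-only control cultures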; details: S. cerevisiae sgs1 mutant, stronger effect = higher value
# In short: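 Screen format: yeast with repair or checkpoint alterations, compound exposure, growth read relative to vehicle.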
# [14] = NCI Yeast Anticancer Drug Screen. Data for the mlh1 rad18 strain (AID 175); details: S. cerevisiae mlh1 rad18 strain growth inhibition, stronger effect = higher value
# In short: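 Vehicle-treated cultures served as the reference for growth inhibition in a yeast strain carrying DNA damage repair alterations exposed to each compound.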
# [15] = NCI Yeast Anticancer Drug Screen. Data for the rad18 strain (AID 177); details: S. cerevisiae rad18 mutant growth inhibition, stronger effect = higher value
# In short: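 Test articles were incubated with altered yeast defective in DNA damage repair. Results are given as inhibition of growth versus vehicle.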
# [16] = at 5.0 µM (retest, dose inferred, filed as 0.5)
# [17] = at 50.0 µM (retest, dose inferred, filed as 5.0)
structure (smiles),measurement,setting,value
CC1(C)N=C(N)N=C(N)N1c1cccc(N)c1.[Sn],growth inhibition,[1]; at 1.2 µM,18%
same,growth inhibition,[1]; at 3.7 µM,21%
same,growth inhibition,[1]; at 11.0 µM,19%
same,growth inhibition,[1]; at 33.0 µM,24%
same,growth inhibition,[1]; at 100.0 µM,43%
same,growth inhibition,[2]; at 1.2 µM,21%
same,growth inhibition,[2]; at 3.7 µM,17%
same,growth inhibition,[2]; at 11.0 µM,17%
same,growth inhibition,[2]; at 33.0 µM,29%
same,growth inhibition,[2]; at 100.0 µM,47%
same,growth inhibition,[3]; at 1.2 µM,-2%
same,growth inhibition,[3]; at 3.7 µM,-3%
same,growth inhibition,[3]; at 11.0 µM,-1%
same,growth inhibition,[3]; at 33.0 µM,-5%
same,growth inhibition,[3]; at 100.0 µM,-7%
same,growth inhibition,[4]; at 1.2 µM,5%
same,growth inhibition,[4]; at 3.7 µM,6%
same,growth inhibition,[4]; [16],24%
same,growth inhibition,[4]; at 11.0 µM,6%
same,growth inhibition,[4]; at 33.0 µM,24%
same,growth inhibition,[4]; [17],36%
same,growth inhibition,[4]; at 50.0 µM,9.35%
same,growth inhibition,[4]; at 100.0 µM,36%
same,growth inhibition,[5]; at 1.2 µM,2%
same,growth inhibition,[5]; at 3.7 µM,6%
same,growth inhibition,[5]; [16],7%
same,growth inhibition,[5]; at 11.0 µM,2%
same,growth inhibition,[5]; at 33.0 µM,15%
same,growth inhibition,[5]; [17],28%
same,growth inhibition,[5]; at 50.0 µM,-20.9%
same,growth inhibition,[5]; at 100.0 µM,33%
same,growth inhibition,[6]; at 1.2 µM,5%
same,growth inhibition,[6]; at 3.7 µM,9%
same,growth inhibition,[6]; at 11.0 µM,7%
same,growth inhibition,[6]; at 33.0 µM,18%
same,growth inhibition,[6]; at 100.0 µM,34%
same,growth inhibition,[7]; [16],45%
same,growth inhibition,[7]; [17],90% (active)
same,growth inhibition,[7]; at 50.0 µM,1.7%
same,growth inhibition,[8]; at 1.2 µM,-10%
same,growth inhibition,[8]; at 3.7 µM,-1%
same,growth inhibition,[8]; at 11.0 µM,-3%
same,growth inhibition,[8]; at 33.0 µM,-2%
same,growth inhibition,[8]; at 100.0 µM,-7%
same,growth inhibition,[9]; [16],5%
same,growth inhibition,[9]; [17],28%
same,growth inhibition,[9]; at 50.0 µM,-12.1%
same,growth inhibition,[10]; at 1.2 µM,-8%
same,growth inhibition,[10]; at 3.7 µM,-13%
same,growth inhibition,[10]; [16],9%
same,growth inhibition,[10]; at 11.0 µM,-18%
same,growth inhibition,[10]; at 33.0 µM,4%
same,growth inhibition,[10]; [17],29%
same,growth inhibition,[10]; at 50.0 µM,5.75%
same,growth inhibition,[10]; at 100.0 µM,17%
same,growth inhibition,[11]; at 1.2 µM,-3%
same,growth inhibition,[11]; at 3.7 µM,-4%
same,growth inhibition,[11]; at 11.0 µM,-1%
same,growth inhibition,[11]; at 33.0 µM,0%
same,growth inhibition,[11]; at 100.0 µM,1%
same,growth inhibition,[12]; at 1.2 µM,11%
same,growth inhibition,[12]; at 3.7 µM,22%
same,growth inhibition,[12]; at 11.0 µM,16%
same,growth inhibition,[12]; at 33.0 µM,29%
same,growth inhibition,[12]; at 100.0 µM,44%
same,growth inhibition,[13]; at 1.2 µM,14%
same,growth inhibition,[13]; at 3.7 µM,20%
same,growth inhibition,[13]; at 11.0 µM,19%
same,growth inhibition,[13]; at 33.0 µM,26%
same,growth inhibition,[13]; at 100.0 µM,52%
same,growth inhibition,[14]; [16],43%
same,growth inhibition,[14]; [17],78% (active)
same,growth inhibition,[14]; at 50.0 µM,-49.6%
same,growth inhibition,[15]; at 1.2 µM,-3%
same,growth inhibition,[15]; at 3.7 µM,2%
same,growth inhibition,[15]; at 11.0 µM,4%
same,growth inhibition,[15]; at 33.0 µM,17%
same,growth inhibition,[15]; at 100.0 µM,35%
